Here are results for 101 compounds from PubChem BioAssay AID686979 (National Center for Advancing Translational Sciences (NCATS), 2013).

Where “and” joins values, the source holds several entries; their conditions need not be identical. Equal values may be shown once. Hit rate of the full screen: of about 420,000 compounds, about 50,000 (12%) were called active. Entries that show only a call come without a potency. Another 26% or so got no clear call; they are omitted. The call rests on the fitted dose curve; in most records, active means well fitted inhibition curve with a large enough effect; inconclusive means small, poorly fitted or top-dose-only effect; inactive means flat fitted curve, though single readings scatter. Many of the other results were omitted from the sample, so actives are more common in it than they were.
Potency means the concentration at half of the fitted maximal effect.

The nature of this experiment: qHTS for Inhibitors of human tyrosyl-DNA phosphodiesterase 1 (TDP1): qHTS in cells in presence of CPT. Further: nearly all actives have a fitted effect of over 55% in size. The following applies: chicken DT40 Tdp1-/-;hTDP1 cells + 20 nM CPT, ATP luminescence, 48 h; series mostly up to 46.2 µM. In a few lines:
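Chicken DT40 Tdp1-/- cells complemented with human TDP1, 400 cells/well, exposed to compounds plus 20 nM camptothecin for at least 48 h at 37 C; viability read as ATP content by CellTiter-Glo luminescence.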
In general terms: qHTS replaces the single test concentration by a dilution series.
Take `Cc1ccc(Cl)cc1NC(=O)CCC(=O)N1CC(C)Sc2ccccc21` (stereo unspecified): the Potency is 23.1 µM (active).

As to `COc1ccc(/C(C)=N/N2CCOCC2)c(O)c1`, the Potency entry is “inactive”. The result for `CC(=O)Oc1ccc(C(C)=O)c2c1OCCO2` reads “inactive”; that for `Cc1cn([C@H]2C[C@H](O)[C@@H](CNC(=O)[C@H](N)Cc3cccnc3)O2)c(=O)[nH]c1=O`, “inactive”. Regarding `N#CCC(=O)NC1CCC(CC2CCC(NC(=O)CC#N)CC2)CC1` (stereo unspecified), the Potency entry is “inactive”. Under `C=C1C(=O)C23C(O)C1CCC2[C@]12COC3(O)C(O)C1C(C)(C)CC[C@H]2O` (stereo partly specified) stands 3.26 µM (active). Under `CCCCN=C1C([N+](=O)[O-])=CC=C2C1=NC1(CCCCC1)N2O` stands “inactive”; under `COCCn1c(SC(C)C(=O)NC2CC2)nnc1-c1cccc(C)c1` (stereo unspecified), “inactive”. Consider `COc1ccc(/C=N/n2nnnc2N)cc1OC`, for which the Potency result was “inactive”. The result for `COC(=O)c1cc(NC(=O)c2ccco2)ccc1N1CCOCC1` reads “inactive”.

Take `Cc1cccc2cc(CN(Cc3cccs3)C(c3nnnn3C3CCCC3)C(C)C)c(=O)[nH]c12` (stereo unspecified): the Potency result was “inactive”.

For `COC(=O)Cc1csc(/N=C/c2c(O)n(-c3cccc(C(F)(F)F)c3)c(=O)c3ccccc23)n1`, the Potency was 6.51 µM (active). Consider `CC(=O)NC(CC(=O)Nc1nc(-c2ccccc2)c(C(C)=O)s1)c1ccccc1` (stereo unspecified), for which the Potency entry is “inactive”.

For the compound `Oc1ccc(N2CCN(C(=S)NCc3ccccc3)CC2)cc1`, the Potency is 11.6 µM (active).

On to `Cc1ccc(NC(=O)C2CCCN2S(=O)(=O)c2cccc3cccnc23)c(C)c1` (stereo unspecified), for which the Potency was 23.1 µM (active) and 16.4 µM (active). Consider `COCCN(CC(=O)Nc1ccccc1C)S(=O)(=O)c1ccc(S(=O)(=O)N2CCCC2)cc1`, for which the Potency result was “inactive”. Under `CCN(CC)C(=O)c1sc(NC(=O)c2ccco2)c(C#N)c1C` stands “inactive”; under `COc1ccccc1N(C)S(=O)(=O)c1ccc(Cl)c(C(=O)N2CCC(C(N)=O)CC2)c1`, “inactive”; under `CC1CCCCN1CC(=O)N1CCCc2c1c(=O)oc1ccc(OCc3ccccc3)cc21` (stereo unspecified), 16.4 µM (active). Under `Nc1c(C(=O)OCC(=O)Nc2ccc(OC(F)F)cc2)[nH]c(=O)[nH]c1=O` stands “inactive”; under `COc1ccc(OC)c(-c2csc(NC(=O)COC(=O)C3CC3)n2)c1`, “inactive”; under `CC(=O)c1cc2c(cc1NC(=O)Cn1nc(-c3ccc(F)cc3)ccc1=O)OCO2`, “inactive”. Under `CCCCNC(=O)C(C)N(CCN(C)C)C(=O)CCCCCN1C(=O)NC(c2ccc(Cl)cc2)C(C(=O)OCc2ccccc2)=C1C` (stereo unspecified) stands 7.31 µM (active). In the case of `Cc1ccc(Cl)cc1N1CCN(C(=O)c2cccn3c(=O)c4cc(Cl)ccc4nc23)CC1`, the Potency result is “inactive”. `CCCCc1nnc(NC(=O)CS(=O)(=O)Cc2ccccc2)s1`: the Potency entry is “inactive”. Under `O=C(CN1C(=O)CCS(=O)(=O)c2ccccc21)NCc1ccc(F)cc1` stands “inactive”. Under `COC(=O)C1=C(C)N(C)C(=S)NC1c1cc(OC)ccc1OC` (stereo unspecified) stands “inactive”; under `Cc1nn(CC(=O)NCc2ccccn2)c(C)c1[N+](=O)[O-]`, “inactive”. As for `Cc1c(C)n(Cc2ccc(Cl)cc2)c2ccc(C(=O)NCCCN3CCOCC3)cc12`, the Potency was 23.1 µM (active).

For the compound `CC(C)=C1C2CCC1C1C(=O)N(NC(=O)c3ccco3)C(=O)C21` (stereo unspecified), the Potency result is “inactive”. Under `CC(CC(=O)N1CCN(c2ccccc2)CC1)S(=O)(=O)c1ccc2c(c1)NC(=O)CS2` (stereo unspecified) stands 23.1 µM (active); under `COc1ccc(S(=O)(=O)N2CCCCC2)cc1C(=O)NC1CCS(=O)(=O)C1` (stereo unspecified), “inactive”. The result for `COc1cccc(-c2noc(C3CCCN(C(=O)c4ccc(F)cc4)C3)n2)c1` (stereo unspecified) reads “inactive”.

Turning to `CCN(CC)C(CNC(=O)CSc1nnnn1-c1cccc(F)c1)c1ccco1` (stereo unspecified), the Potency result was “inactive”. The result for `COC(=O)CN1C(=O)[C@H]2[C@@H](/C=C/c3ccccc3)N3C(=O)CN(Cc4ccccc4)C(=O)[C@@]3(Cc3ccccc3)[C@H]2C1=O` reads “inactive”; that for `CNC(=O)N1c2ccccc2C=Cc2ccccc21`, “inactive”.

Consider `Cc1ccc(NC(=O)C(C)c2cccc(C(=O)c3ccccc3)c2)cc1` (stereo unspecified), for which the Potency was 14.6 µM (active). Turning to `O=S(=O)(NC1CCCCC1N1CCC(O)CC1)c1ccc(Cl)cc1` (stereo unspecified), the Potency entry is “inactive”. With `CC(C)(C)NC(=O)NC(=O)COC(=O)C1c2ccccc2Oc2ccccc21`, the Potency entry is “inactive”. Under `C/C(=N\NC(=O)Cc1ccc(Cl)cc1)c1ccccn1` stands 1.46 µM (active); under `C/C(=N\NC(=O)c1cccc([N+](=O)[O-])c1)c1cccnc1`, “inactive”; under `O=C(O)c1ccc(Cn2c(=S)[nH]c3cc(Cl)ccc3c2=O)cc1`, “inactive”. The result for `O=C(Cc1nc2ccccc2[nH]c1=O)c1ccc(Cl)cc1` reads “inactive”; that for `Cc1cc(OCCCCOc2ccc(C#N)cc2)ccc1[N+](=O)[O-]`, 13 µM (active); that for `Cc1c(C(=O)N2CCCc3ccccc32)oc2ccccc12`, “inactive”. Turning to `COc1ccc(CNC(=O)[C@@H]2CC=C[C@@H]3CCN(C4CC4)C(=O)[C@@H]32)cc1`, the Potency entry is “inactive”.

In the case of `COc1ccccc1C(=O)OCc1cc(=O)n2nc(-c3cccs3)sc2n1`, the Potency entry was “inactive”. Under `Cc1nc2c(C(=O)NCc3ccc4c(c3)OCO4)c[nH]n2c(=O)c1Cc1ccccc1F` stands “inactive”; under `COc1ccccc1C(=O)NC(=S)Nc1ccccc1N1CCCCC1`, “inactive”; under `CC(Cc1ccccc1)C(=O)N(C)Cc1ccccc1` (stereo unspecified), “inactive”.

For the compound `S=C(Nc1ccc(Br)cc1Cl)N1CCC2(CC1)OCCO2`, the Potency result is “inactive”.

As to `CC(C)Cn1cnc2c1c(=O)n(CC(O)c1ccccc1)c(=O)n2CC(C)C` (stereo unspecified), the Potency result was “inactive”. Consider `Cc1ccc(N2C(=O)C3C4C=CC(CC4)C3C2=O)cc1Cl` (stereo unspecified), for which the Potency result was “inactive”. Under `OC(c1ccccc1)c1nc(/C=C/c2ccc(C(F)(F)F)cc2)cs1` (stereo unspecified) stands “inactive”; under `c1ccc(-c2cn3cccnc3n2)cc1`, “inactive”. In the case of `C/C(=N\NC(=O)Cc1ccccc1[N+](=O)[O-])c1cccnc1`, the Potency entry was “inactive”. The result for `CCc1ccc(N2CC(C(=O)N3CCCCCC3)CC2=O)cc1` (stereo unspecified) reads “inactive”. As for `NC(=O)c1cc(S(=O)(=O)NCCCc2ccco2)cs1`, the Potency entry is “inactive”. As for `Cc1ccc2c(cnn2C(=O)CCC(=O)NC2CCCC2)c1`, the Potency result is “inactive”. Take `Nc1nc(SCC(=O)Nc2cc(C(F)(F)F)ccc2Cl)[nH]c(=O)c1NC(=O)c1ccco1`: the Potency result is “inactive”. The result for `CCn1c(SCC(=O)NC2CCCC2)nnc1-c1ccoc1C` reads “inactive”; that for `COc1ccc(-c2nc3ccccc3o2)cc1NC(=O)c1cc([N+](=O)[O-])ccc1N1CCOCC1`, “inactive”; that for `COc1ccc(CCNC(=O)C(=O)NCC2OCCN2S(=O)(=O)c2ccc(F)cc2)cc1OC` (stereo unspecified), “inactive”. The result for `CCn1cc(C(=O)NC2CCCCCC2)c(=O)c2cc(S(=O)(=O)N3CCCCC3)ccc21` reads 29.1 µM (active); that for `Cc1nc(-c2ccc([N+](=O)[O-])cc2)c(-c2ccccc2)o1`, “inactive”. Under `Cc1cccnc1NC(=O)Cn1c(=O)oc2ccccc21` stands “inactive”; under `Cc1ccc(C(=O)Oc2ccc(C(=S)N3CCOCC3)cc2)cc1`, “inactive”; under `O=C(CS(=O)(=O)c1cn(Cc2cccc(F)c2)c2ccccc12)N1CCCCC1`, “inactive”. As for `Cc1cccc(Cn2cnc3c(N)c(C)c(C)cc32)c1`, the Potency result is “inactive”. Under `COc1ccc(NC(=O)CCCC(=O)c2ccccc2)cc1` stands “inactive”; under `CCOc1ccc(-n2cnc3c(=O)[nH]c(N)nc32)cc1`, “inactive”.

Take `CC1(C(=O)NS(=O)(=O)Cc2cccc(Cl)c2)CCN1C(=O)Cc1ccc(Cl)cc1Cl` (stereo unspecified): the Potency entry is “inactive”. For the compound `COc1ccc(S(=O)(=O)N2CCOCC2)cc1NC(=O)Cc1coc2cc(C)ccc12`, the Potency entry is “inactive”.

In the case of `NS(=O)(=O)c1cc(C(=O)OCC(=O)NNC(=O)c2ccccc2)ccc1Cl`, the Potency entry was “inactive”. Under `O=C(NCc1ccco1)C(c1ccncc1)N(C(=O)Cn1nnc2ccccc21)c1ccccc1` (stereo unspecified) stands “inactive”; under `COc1cc(OC)c(C(=O)NNC(=O)c2ccccc2-n2cccc2)cc1OC`, “inactive”; under `Cc1ccc(CN2CCCOCCS2(=O)=O)cc1`, “inactive”. Take `COc1ccc(S(=O)(=O)N(C)CC(=O)N2CCCC2)cc1`: the Potency result is “inactive”. The result for `Cc1ccc(CN2CCN(Cc3cccc(C)n3)CC2CCO)cc1` (stereo unspecified) reads “inactive”; that for `Cc1ccc(-c2nnc(Nc3ccc(C(=O)N(C)C)cc3)c3ccccc23)cc1S(N)(=O)=O`, “inactive”.

On to `O=C(Nc1ccc(OC(F)(F)F)cc1)c1ccc2c(c1)no[n+]2[O-]`, for which the Potency is 4.11 µM (active). Consider `C=CCN1C(=O)c2ccc(C(=O)N3CCC(C(=O)OCC)CC3)cc2C1=O`, for which the Potency entry was “inactive”.

For the compound `O=C(CSc1nnc(-c2ccccc2O)o1)NC1CCCCC1`, the Potency result was “inactive”.

With `Cn1c(CCN2CCN(c3ccccn3)CC2)nc2cc(NS(=O)(=O)c3ccc(F)cc3)ccc21`, the Potency is 16.4 µM (active). Under `O=C(NC(=S)NC1CCS(=O)(=O)C1)c1cccc([N+](=O)[O-])c1` (stereo unspecified) stands “inactive”. Regarding `Cc1ccc(NC(=O)C(c2ccccc2)N2CCN(C(=O)c3ccco3)CC2)cc1` (stereo unspecified), the Potency result was “inactive”.

On to `COc1ccc(NC(=O)C2CCCN(S(=O)(=O)c3c(C)[nH]c(=O)[nH]c3=O)C2)c(OC)c1` (stereo unspecified), for which the Potency result was “inactive”. Regarding `CC1CC(C)(C)CC2(C1)NC(=O)N(CC(=O)Nc1nccs1)C2=O` (stereo unspecified), the Potency entry was “inactive”. `CCOC(=O)Cc1csc(NC(=O)C(C)(C)C)n1`: the Potency result was “inactive”.

With `COc1ccc(NC(=O)CN(C)C(=O)/C=C/c2cn(Cc3ccccc3)nc2-c2cccnc2)cc1`, the Potency entry is “inactive”.

Consider `O=C(C1CCCN(S(=O)(=O)c2cccc3nonc23)C1)N1CCN(c2ccccc2F)CC1` (stereo unspecified), for which the Potency is 18.4 µM (active). Under `O=C(Cc1ccccn1)c1ccc(O)cc1O` stands “inactive”.

As to `O=S(=O)(c1cccc(-c2cn3ccccc3n2)c1)N1CCCC1`, the Potency result was “inactive”.

Take `Cc1ccc(/C=C/C(=O)Nc2ccc([N+](=O)[O-])c(NC(=O)/C=C/c3ccc(C)o3)c2)o1`: the Potency is 11.6 µM (active).

Take `Cc1ccc(CSCC2Nc3ccc(C(=O)N4CCN(c5ccc(F)cc5)CC4)cc3NC2=O)cc1` (stereo unspecified): the Potency was 16.4 µM (active). Under `CCc1cc2c(cc3c(=O)n(CC(=O)NCCc4ccc(OC)c(OC)c4)ncn32)s1` stands “inactive”; under `CC(C)CC1C(=O)N(Cc2cn(Cc3ccco3)nn2)CCS(=O)(=O)N1Cc1ccc(-c2ccc(Cl)c(Cl)c2)cc1` (stereo unspecified), 18.4 µM (active). As to `CCOC(=O)c1nnn(-c2nonc2-n2cccc2)c1CN1CCOCC1`, the Potency entry was “inactive”. Under `N/C(=N\OS(=O)(=O)c1cccc([N+](=O)[O-])c1)c1ccncc1` stands “inactive”. Turning to `N#Cc1ccc(S(=O)(=O)NCC(=O)OCC(=O)NCCc2ccccc2)cc1`, the Potency entry is “inactive”. The result for `CC(C)NC(=O)/C(C#N)=C\c1ccc(N(C)C)c(Br)c1` reads “inactive”.
